Shown are actives, neighbours in structure and some others; about 4% of the full set was active somewhere.
esBAF inh: Bmi1 luciferase reporter increase in mESCs, primary screen, esBAF inhibitor project, mouse ES cells, Bmi1 luciferase knock-in, single point. 24 h; 100% = twice the neutral-well signal. reporter increase, % at 12.5 µM. 350,000 compounds, 2% hits. AID 602393, 2012; in the data active = activation above about 40%;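 note: 0% = median of the plate's neutral control wells and 100% = double that signal; a rise in the Bmi1 reporter signal indicates esBAF inhibition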
Wnt act: Wnt/beta-catenin pathway activators, primary screen, cell-based, plate reader, single point; Wnt/beta-catenin reporter cell assay, activator; activation, % at 9.35 µM; 300,000 compounds, 1.2% hits; AID 743398, 2014; in the data active = activation above about 30%, passing the limit was not always enough;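 note: 0% = neutral control wells and 100% = positive control wells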
LMP1 NFkB inh: EBV LMP1-driven NF-kappaB luciferase reporter inhibitors, primary screen, cell-based, luminescence, single point; AID 504558, 2011; LMP1-induced NF-kappaB luciferase reporter cells; 350,000 compounds, 0.69% hits; inhibition, % at 12.5 µM; in the data active = inhibition above about 41%;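 note: 0% = neutral control wells and 100% = reference inhibitor control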
TRPM1 prom inh: inhibitors of MITF-dependent TRPM1 promoter reporter, primary screen, cell-based, SK-MEL-5, single point, luciferase. inhibition, % at 12.5 µM. 330,000 compounds, 0.83% hits. SK-MEL-5 TRPM1 promoter luciferase, 24 h;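 active = mean inhibition across replicates of 60% or more, whatever share of single replicates reaches that level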
C2C12 statin: suppressors of statin myotoxicity in C2C12 myotubes, primary screen, cell-based, single point, plate reader. rescue of ATP level, % at 7.49 µM. AID 602340, 2012. 330,000 compounds, 0.78% hits. C2C12 myotubes + simvastatin, ATP luminescence, 48 h; scaled: DMSO 0, geranylgeraniol control 100;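 active = mean ATP rescue above about 67%, or every replicate alone reaching that limit, limit read from the data, passing the limit was not always enough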;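 note: myotubes were challenged with 10 µM simvastatin during compound exposure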
MITF act: activators of MITF-driven TRPM1 promoter reporter, primary screen, cell-based, SK-MEL-5, luciferase, single point; AID 588334, 2011; activation, % at 12.5 µM; 300,000 compounds, 0.75% hits; SK-MEL-5 TRPM1-promoter luciferase, 24 h; % of positive control, neutral wells = 0;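 active = mean activation of at least 80% with every replicate also reaching 80%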;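 note: 0% = neutral control wells and 100% = parthenolide positive control wells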
Numbers without * were called inactive; . = no result given.

SMILES	esBAF inh	Wnt act	LMP1 NFkB inh	TRPM1 prom inh	C2C12 statin	MITF act
COC(=O)CSc1nc(-c2ccccc2)c2c(c1C#N)CCCC2	-9	.	9	-15	-1	13
C[C@H](CO)N1C[C@H](C)[C@@H](CN(C)S(=O)(=O)c2ccc(Cl)cc2)Oc2c(NC(=O)Nc3ccc(C(F)(F)F)cc3)cccc2C1=O	4	.	.	.	102*	.
COc1cccc(-n2cnc3sc(-c4ccccc4)cc3c2=O)c1	47*	24	-40	-99	-30	101*
CCCn1c2c(c(=N)c3c1CCC3)CCCC2	-45	4	19	8	-98	-6
O=C(CC1CCCCC1)NC1CCCC1	4	.	0	-13	.	.
Cc1sc2ncnc(Sc3nnnn3-c3ccccc3)c2c1C	-5	.	2	69*	24	-67
O=C1Nc2ccc(S(=O)(=O)NCc3ccco3)c3cccc1c23	1	.	-6	-4	-12	3
O=C(c1cc(-c2ccccc2)on1)N1CCCCCC1	55*	37*	-22	-152	-1	141*
COc1ccc(C(=O)COC(=O)c2cccs2)cc1	68*	54*	-24	-70	-4	63
CCOC(=O)/C(=C\c1ccc(N2CCC(c3ccccc3)=N2)cc1)C(C)=O	27	4	88*	-79	-19	71
O=C(C[C@@H]1CC[C@@H](NC(=O)c2ccc(F)cc2)[C@H](CO)O1)NCCc1ccccc1	-2	.	.	.	19	.
Cc1cc(NC(=O)c2ccc(NC(=O)c3cccs3)cc2)no1	17	-3	-4	-12	.	11
O=C(c1cc2cc(F)ccc2[nH]1)N1CCc2ccccc21	63*	42*	-38	-51	-1	54
C[C@@H]1CCCCO[C@H](CN(C)C)[C@H](C)CN([C@@H](C)CO)C(=O)c2cc(NC(=O)Nc3ccc4c(c3)OCO4)ccc2O1	1	.	.	.	-13	.
COc1ccc(S(=O)(=O)N2Cc3ccccc3CC2C(=O)Nc2ccc3c(c2)OCO3)cc1 (configuration not stated)	59*	4	-4	-37	10	41
O=C1CCC(C(=O)N2CCC(O)CC2)CN1CCc1ccc(Cl)cc1 (configuration not stated)	-6	0	-3	6	-7	-4
CCOC(=O)CSc1nc2ccccc2c(=O)n1NC(=O)c1ccccc1	11	38*	-8	-48	-5	49
CCCCCc1cc(=O)oc2c(C(CCN(CC)CC)c3ccc(N(C)C)cc3)c(OC)cc(OC)c12 (configuration not stated)	-5	-17	0	89*	-9	-88
CCC(=O)Nc1cc(NC(=O)CSc2ncc(-c3ccc(F)cc3)n2Cc2ccco2)ccc1C	.	38*	-30	-74	.	78
O=C(Oc1ccc(/C=N/NC(=O)c2ccccc2O)cc1)c1ccccc1	30	.	-4	-9	28	5
Cc1cc(C)c2sc(N(CCCN(C)C)C(=O)c3ccc(S(=O)(=O)N4CCCc5ccccc54)cc3)nc2c1	-7	-11	3	83*	-36	-82
CC(C)Cc1ccc(-c2cc3nc(NCCc4ccc(S(N)(=O)=O)cc4)ccn3n2)cc1	92*	2	.	.	16	.
Cc1csc(NC(=O)CSc2nc3[nH]c(=O)cc(O)c3s2)n1	-4	0	-22	87*	175*	-87
O=C(NC1CCCCC1)C(c1cccnc1)N(C(=O)CCl)c1ccccc1Cl (configuration not stated)	.	0	63*	20	.	-18
COc1ccc(C(=O)Nc2sc(C)c(C)c2CN2CC(C)OC(C)C2)cc1 (configuration not stated)	72*	9	-57	-1	0	10
SMILES	esBAF inh	Wnt act	LMP1 NFkB inh	TRPM1 prom inh	C2C12 statin	MITF act
CCCC(=O)Nc1ccc2c(c1)C(=O)N(C)C[C@@H](OC)[C@H](C)CN(Cc1ccccc1C(=O)O)[C@H](C)CO2	-3	.	.	.	-9	.
CC(C)(C)c1cc2nc(NCc3cccc(Cl)c3)ccn2n1	7	-2	.	.	-15	.
Cc1cccc(OCCC(=O)Nc2ccc(S(=O)(=O)N3CCCC3)cc2)c1	0	-2	-2	-1	109*	4
S=c1nc(COc2ccccc2)[nH]c2ccccc12	68*	27	-9	-22	-6	27
CC(=O)Nc1ccc(N=C(C2=C(O)c3ccccc3C2=O)c2ccccc2)cc1	.	11	-10	4	.	-3
CCOc1ccc(NC(=O)COc2ccc3c(c2)OCO3)cc1	-1	6	1	-12	-2	9
Cc1nnc(Nc2ccc(O)cc2)[nH]c1=O	-2	-15	-16	9	107*	-8
Cc1onc(-c2ccccc2Cl)c1C(=O)OCC(=O)N1CCC(C)CC1	8	1	-5	-5	16	6
CCc1ccc(-c2ccc(SCC(=O)NC3CCCC3)nn2)cc1	47*	24	-25	.	1	.
C[C@@H]1CN([C@H](C)CO)C(=O)c2cc(NC(=O)CCCN(C)C)ccc2O[C@@H](C)CCCCO[C@H]1CN(C)C(=O)NC1CCCCC1	3	.	.	.	.	.
CC[n+]1c(/C=C/N(C)c2ccccc2)n(-c2ccccc2)c2ccc(-c3nc4ccccc4s3)cc21	-47	.	51*	91*	-210	.
CC1=C(C(=O)Nc2ccccn2)C(c2ccccc2Cl)NC(=S)N1 (configuration not stated)	66*	22	-12	-27	13	26
OC[C@@H](O)[C@@H](O)[C@H](O)[C@@H](O)CO	-12	16	-1	-3	11	3
COc1ccc(C)cc1NC(=O)C1CCCCC1C(=O)O (configuration not stated)	-3	-7	6	4	.	.
CCNC(=O)[C@H]1[C@H](CO)[C@H]2Cn3c(ccc(C4=CCCCC4)c3=O)[C@@H]1N2Cc1cocn1	0	.	.	.	-9	.
C[C@H]1O[C@@H](O[C@H]2[C@@H](O)C[C@H](O[C@H]3[C@@H](O)C[C@H](O[C@H]4CC[C@@]5(C)[C@H](CC[C@@H]6[C@@H]5C[C@@H](O)[C@]5(C)[C@@H](C7=CC(=O)OC7)CC[C@]65O)C4)O[C@@H]3C)O[C@@H]2C)C[C@H](O)[C@@H]1O	1	-22	81*	67*	2	-68
CCN1C(=O)C(C)S/C1=N\S(=O)(=O)c1ccc(Cl)s1 (configuration not stated)	-6	.	6	-6	136*	3
Cc1ccc([N+](=O)[O-])cc1N(CC(=O)N1CCCCC1)S(C)(=O)=O	.	-2	-5	7	.	-3
O=C(Nc1ccccc1)c1cn(CCBr)cn1	4	50*	-1	-36	-2	.
COCCN(C[C@H]1N[C@H](CO)[C@@H]1c1ccc(-c2cccnc2)cc1)C(C)=O	2	.	.	.	1	.
Cc1ccc2nc(-c3ccccn3)[nH]c2c1	5	8	41*	12	-67	.
COCCN(C(=O)c1ccc(C)o1)c1c(N)n(CC(C)C)c(=O)[nH]c1=O	0	-3	-3	2	-5	-1
CCCC(=O)Nc1ccc2c(c1)c1ccccc1n2CC	.	-1	-8	10	.	-6
CCC(=O)Nc1nc(C)c(-c2csc(Nc3cccc(C(=O)O)c3)n2)s1	.	0	10	3	.	-3

Assay outcomes (PubChem)
